Hit rate of the full screen: of about 190,000 compounds, about 1,300 (0.68%) were called active. Rule as the data show it: active = inhibition above about 50%; inactive = the rest. The entries come from a sample that favours actives as a whole.
molecular target: Mannose-6-phosphate isomerase (Homo sapiens) (UniProt P34949); experiment: MPI inhibition at elevated mannose 6-phosphate – biochemical, fluorescence intensity, high mannose 6-phosphate, primary screen (AID 1220); conditions: recombinant PMI enzyme, coupled fluorescence intensity; at 20 µM; stronger effect = higher value
Sequence (P34949 whole entry, looked up): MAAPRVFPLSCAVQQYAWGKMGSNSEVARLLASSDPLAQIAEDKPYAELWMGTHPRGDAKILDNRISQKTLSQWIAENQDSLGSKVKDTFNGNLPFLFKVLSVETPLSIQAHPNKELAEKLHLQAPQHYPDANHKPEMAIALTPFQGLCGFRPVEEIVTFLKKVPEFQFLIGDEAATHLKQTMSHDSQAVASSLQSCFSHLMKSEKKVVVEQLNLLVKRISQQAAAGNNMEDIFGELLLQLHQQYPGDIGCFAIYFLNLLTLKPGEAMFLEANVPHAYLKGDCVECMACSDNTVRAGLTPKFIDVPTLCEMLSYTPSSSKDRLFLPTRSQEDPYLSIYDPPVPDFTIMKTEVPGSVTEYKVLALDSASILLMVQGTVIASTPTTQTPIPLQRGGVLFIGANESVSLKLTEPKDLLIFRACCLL

inhibition, active:
C=C1C(=O)[C@@]23[C@H](O)C[C@@H]4C(C)(C)CC[C@H](O)[C@]4(C)[C@@H]2C[C@H](O)[C@@H]1[C@H]3O 52.3%
c1cc(Nc2cccc3nccnc23)c2nccnc2c1 54.4%
CCOc1ccccc1N1CSC2=C(C#N)C(c3c(OC)ccc4ccccc34)CC(=O)N2C1 (centres undefined) 67.1%
NC(=O)c1cccc(N=Cc2cc(Cl)cc(Cl)c2O)c1 55.3%
Oc1ccc(Br)cc1C=Nc1ccc2[nH]ncc2c1 55.4%
Cc1cccc(N=Cc2cc(Br)cc(Cl)c2O)c1 57.8%
Cc1nc(C#N)c(N/N=C/c2c(F)cccc2Cl)o1 53.3%
CN1CCN(Cc2cc(Cl)c3cccnc3c2OC(=O)c2cccs2)CC1 50.4%
N#C/C=C\Oc1ccc(Cl)cc1N 57.9%
CC(CNc1ccccc1O)C(=O)O (centres undefined) 64.7%
Oc1ccccc1N=Cc1sc2ccccc2c1Cl 56.6%
O=C(Nc1ccc2[nH]c(=O)[nH]c2c1)Nc1ccc(F)cc1F 55.8%
COc1cc(/C=N/NC(=O)c2cc(C)n(-c3ccc(F)cc3)c2C)cc(OC)c1O 51.9%
Cc1[nH]c2ccccc2c1CCNC(=O)c1ccc2c(c1[N+](=O)[O-])C(=O)c1ccccc1C2=O 53.9%
CN(C)N1C(N)=C(C#N)C(c2ccsc2)C2=C1CCCC2=O (centres undefined) 61%
O=C(CNc1ccc2ccccc2c1)NNC1=NCCC1 52.9%
CCOC(=O)N1CCc2c(sc3c2C(=O)NC(c2ccccc2)N3)C1 (centres undefined) 60.6%

inhibition, inactive:
COc1cc(NC(=O)CSc2nc3ccccc3c(=O)n2C)ccc1NC(=O)c1ccco1 22.5%
O=C(NCc1ccco1)c1cc2nc(C3CC3)cc(C(F)(F)F)n2n1 8.5%
Cc1ccc(Cl)cc1N1CCN(C(=O)CCC(=O)O)CC1 -5.1%
O=C(CN1CCCCC1)N1c2ccccc2Oc2ccccc21 -7.7%
CC1=CC(C)(C)N(C(=O)CSc2ncn[nH]2)c2ccccc21 -9.5%
COc1ccc2c(c1)Cc1sc(NC(=O)c3ccco3)nc1-2 45.8%
CCc1ccc(C(=O)NN(C(=O)c2ccc(CC)cc2)C(C)(C)C)cc1 14.2%
S=C1NCCOCCOCCNC(=S)N2CCOCCOCCN1CCOCCOCC2 11.7%
C=CCOc1ccc(/C(CC)=N/O)c(OC)c1 6.3%
Cc1ccc(NC2=C(Cl)C(=O)c3ccccc3C2=O)cc1 41.8%
Cc1cc(N2C(=O)CCC2=O)ccc1NC(=O)c1cccs1 -1.9%
O=C(O)c1cc(Cl)c(Cl)cc1C(=O)Nc1cccc2cccnc12 46%
CN1/C(=N\O)c2cccc3cccc1c23 42.5%
COc1ccc(-n2c(SCC(=O)Nc3nccs3)nc3c(c2=O)SCC3)cc1 11.9%
Cc1cc(C)c(S(=O)(=O)n2nc(C)c(Br)c2C)c(C)c1 -6.9%
CN(N)c1ccc2c(C(F)(F)F)cc(C(F)(F)F)nc2n1 -11.3%
O=C(C1CCN(c2nc3nonc3nc2N2CCCCC2)CC1)N1CCOCC1 14.3%
COc1cc(OC)c2c(c1)OC(c1ccc(OC)c(OC)c1)C(O)C2=O (centres undefined) 1.6%
N#Cc1c(NC(=O)CSc2nnc(-c3ccccc3)o2)sc2c1CCCC2 4.2%
CCOc1cc(N2CCOCC2)c(OCC)cc1NC(=O)CSc1nccc(C)n1 19.5%
CCc1c(C(C)S(=O)(=O)c2ccc(C)cc2)[nH]c(=O)n1-c1ccc(C)cc1 (centres undefined) -35.3%
COc1ccc(-n2c(CSc3nc(C)cc(C)n3)nnc2SCC(=O)Nc2nccs2)cc1 1.3%
O=C1/C(=C\c2cccs2)SC(=S)N1C1CCS(=O)(=O)C1 (centres undefined) 12%
CC1Cc2cc(/C(O)=C3/C(=O)C(=O)N(CCCn4ccnc4)C3c3cccnc3)ccc2O1 (centres undefined) 3.7%
O=C1NC(c2ccc(-c3ccccc3[N+](=O)[O-])o2)C(C(=O)c2ccc(F)cc2)C(O)(C(F)(F)F)N1 (centres undefined) 42.1%
Cc1ccc([N+](=O)[O-])c2cccnc12 13.6%
CC(=O)N1CCC2(CC1)CC(=O)c1cc(OCC(=O)N3CCOCC3)ccc1O2 -1.2%
COc1ccc(NC(=O)C2CCN(C(=O)NCc3ccccc3)CC2)cc1 13%
c1ccc(Nc2cccc(Nc3ccccc3)c2)cc1 29.3%
O=C(OCC(=O)N1CCN(C(=O)c2ccco2)CC1)c1cc(-c2cccc(Br)c2)nc2ccccc12 9.6%
Cc1ccsc1C(=O)OC1CCOC1=O (centres undefined) -9.2%
CCOC(=O)c1ccc(S(=O)(=O)N2CCN(S(=O)(=O)CC)CC2)cc1 4.2%
CC(C)(C)c1ccc(O)c(N=Cc2cc(Br)ccc2O)c1 39.3%
COc1cccc(NC2=NC3(CCCCC3)N=C(N)N2)c1 -6.8%
CC1CCC2C(=O)N(c3ccc(C(=O)Oc4cccc5cccnc45)cc3)C(=O)C2C1 (centres undefined) 48.7%
Cc1ccc(C(C)C)c(OC(=O)/C=C/c2ccccc2)c1 6.5%
Cc1ccc(O)c(CNc2ccccn2)c1 -7.2%
CCOc1cc(CNCc2ccncc2)cc(Br)c1OCc1ccc(F)cc1 5.1%
CCOc1ccc(/C=C2\SC(N3CCc4ccccc4C3)=NC2=O)cc1 3.5%
CC(=O)N1CCN(CC(=O)Nc2cc(S(=O)(=O)N3CCOCC3)ccc2C)CC1 2%
COC(=O)C/C=C/[C@@H](C)[C@@H](/C=N/OCC[C@@H]1C=C[C@H](OC(C)=O)[C@@H](COC(C)=O)O1)NS(=O)(=O)c1ccc(C)cc1 -6.1%
Nc1ccccc1C(=O)N(Cc1ccccc1)Cc1ccccc1 -1.7%
CN(CCO)c1nc(N)c2c(N)nc3c(c2c1C#N)CC(=O)N3Cc1cccs1 33.7%
O=C(N/C(=C/c1cccs1)c1nc2ccccc2[nH]1)c1ccccc1 -4.7%
CN(C)C(=O)c1cn(-c2ccccc2)nc1-c1cccs1 -7.1%
CCCC(=O)c1cc(F)c(N2CCN(S(=O)(=O)c3ccccc3)CC2)cc1C 14.8%
COc1cc2nc(CN3CCC(Cc4ccccc4)CC3)[nH]c(=O)c2cc1OC -12.9%
CCCCCCNC(=O)Nc1ccccc1 0.8%
CC(C)(C)c1ccc(NC(=O)COC(=O)CCN2C(=O)c3cccc([N+](=O)[O-])c3C2=O)cc1 3.2%
OCCOCCOc1ccc(-c2nn[nH]n2)cc1 -12.5%
COc1ccc2[nH]c(=O)c(CN(CCO)C(=O)NCc3ccccc3)cc2c1 3.9%
COc1ccccc1N=Cc1c(C)[nH]n(-c2ccc(C)cc2C)c1=O 11.1%
CCn1c(COc2ccc3c(c2)OCO3)nnc1SCC(=O)O -46.4%
COc1cc(OC)cc(C(=O)N2CCCc3ccccc32)c1 12.7%
O=C(c1ccc(OC2CCN(Cc3ccccn3)CC2)cc1)N1CCCC(O)C1 (centres undefined) -8.1%
O=C(/C=C/c1ccccc1Cl)Nc1ccncc1 -5.1%
O=C1CC(N2CCN(Cc3ccc4c(c3)OCO4)CC2)C(=O)N1CCc1ccccc1 (centres undefined) 4.8%
COc1ccc(-c2nnc3ccc(SCC(=O)N4CCOCC4)nn23)cc1 -2.8%
COc1ccc(NC(=O)c2ccc(-n3cccn3)nc2)cc1 0.8%
Cc1c(C(N)=O)sc2ncn(CC(=O)NCCc3ccccc3)c(=O)c12 -8.4%
CCOC(=O)C1CCN(C(C)=C2C(=O)c3ccccc3C2=O)CC1 -9.2%
Cc1ccc(C(=O)N/C(=C/c2ccccc2)C(=O)NCC2CCCO2)cc1 (centres undefined) -4.3%
Cn1cccc1/C=N/NC(=O)C12CC3CC(CC(C3)C1)C2 2.4%
COC(=O)c1ccccc1NC(=O)CNc1cc(Cl)ccc1N1CCOCC1 9.8%
CN(C)c1nc(OCCOC(=O)c2ccccc2)nc(N(C)C)n1 10%
Cc1nc(NC(=O)CN(C)S(=O)(=O)c2ccc(Br)cc2)sc1C 1.7%
COc1ccc(CCN(Cc2cc3cc(C)cc(C)c3nc2Cl)C(=O)C2CC2)cc1 15.7%
CCOC(=O)c1sc(-c2ccc(OC)cc2)cc1NC(C)=O -4.9%
CC(=O)NC(=S)Nc1ccc([N+](=O)[O-])cc1C -6%
Nc1nc2nccc(-c3ccccn3)n2n1 4.4%
COc1cc2c(cc1OC)C1=C(C#N)CN(C3CCCCC3)CN1CC2 32.8%
Cc1ccc([N+](=O)[O-])cc1S(=O)(=O)NCCc1c(C)[nH]c2c(C)cccc12 -3%
O=C1COc2ccc3ccccc3c2CN1 -0.8%
CCOc1ccc(NC2CCN(C(C)=O)CC2)cc1 33.1%
O=C(C/C=N/OCc1ccc(F)cc1Cl)c1cnc(-c2ccccc2)s1 -2.1%
COc1cc(C2Nc3ccc4ncccc4c3C3=C2C(=O)CCC3)ccc1O (centres undefined) 46.7%
CCC(=O)Nc1ccc(N2CCN(S(C)(=O)=O)CC2)cc1 3.4%
CN1CCS/C1=C\C=C1/SC(=S)N(CC(=O)O)C1=O 19.8%
CCOC(=O)C1CCN(c2c(NCc3ccc(C(=O)N(C)Cc4ccccc4)cc3)c(=O)c2=O)CC1 -6.2%
COC(=O)c1ccc(/C=N/NC(=S)NCCN2CCOCC2)cc1 -1.5%
Cc1cc(F)ccc1NCc1cc2c(cc1[N+](=O)[O-])OCO2 37.6%
Cc1noc(C)c1S(=O)(=O)N1CCC(C(=O)NCCN2CCC(C)CC2)CC1 7.6%
